Inconclusive results are not listed. Active and inactive are the calls of the source. Unless noted, calls follow the shape of the dose curve; as a rule, active = well fitted curve in the direction sought with a large enough effect; inconclusive = small, poorly fitted or top-dose-only effect, or another doubt; inactive = no such curve, though single readings can be large; an effect the other way counts as inactive or inconclusive.
Legend:
[1] = Cytometric Cell-Based qHTS for Inhibitors of the mTORC1 Signaling Pathway in MEF (Tsc2-/-, p53-/-) Cells (AID 2660);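 also: percent of cells above a phospho-rpS6 to PI ratio cutoff in each well; series mostly up to about 38 µM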
Outline: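 Cells are plated, treated with compound for 24 hrs at 37 degree Celsius, then fixed, blocked and immunostained for phospho-rpS6 Ser235/236. Propidium iodide counterstain follows. Per-well % positive cells is derived from the PI-normalized phospho-S6 signal.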

[2] = High Content Imaging Cell-Based qHTS for Inhibitors of the mTORC1 Signaling Pathway in MEF (Tsc2-/-, p53-/-) Cells (AID 2666);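 also: percent of cells scored positive for phospho-rpS6 Ser235/236 immunostaining by imaging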
Outline: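 Read-out: % positive cells per well, with thresholds from highest- and lowest-signal wells, based on phospho-rpS6 (Ser235/236) intensity normalized to Hoechst nuclear stain. Cells: Tsc2-/-, p53-/- MEFs carrying empty vector; compound 24 hrs, 37 degree Celsius.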

[3] = High Content Imaging Cell-Based qHTS for Inhibitors of the mTORC1 Signaling Pathway in MEF Cells (AID 2667); also: potency is read from the fitted curve at half-maximal effect
Outline: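 MEF (Tsc2-/-, p53-/-, WT Tsc2 re-expressed); cpd 24 h, 37 °C; PFA fix; Alexa-488 anti-p-rpS6 Ser235/236, PI, Hoechst; IN Cell imaging; Hoechst/Alexa-488 intensity ratio; % active cells, thresholds set from rapamycin and DMSO wells.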

[4] = Cytometry Cell-Based qHTS for Inhibitors of the mTORC1 Signaling Pathway in MEF cells (AID 2668); also: potency is read from the fitted curve at half-maximal effect
Outline: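 Phospho-rpS6 (Ser235/236) immunofluorescence over PI signal, scored as % positive cells using thresholds from 7.5 nM rapamycin and DMSO wells, after 24 h compound exposure of WT-Tsc2-rescued Tsc2-/-, p53-/- MEFs. PI cell count recorded for viability.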

[5] = biological target: Ubiquitin carboxyl-terminal hydrolase 2 (Homo sapiens) (UniProt O75604); test: qHTS Validation Assay for Inhibitors of Ubiquitin-specific Protease USP2a Using CHOP2 as the Reporter (AID 463106); also: potency is read from the fitted curve at half-maximal effect
Outline: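 USP2 core (10nM final) was preincubated with compound for 30min at RT in 20mM Tris-HCl pH 8.0, 2mM CaCl2, 2mM beta-mercaptoethanol, 0.05% CHAPS. Ub-CHOP2 and reporter substrate (25nM each) were added, and fluorescence (Ex 485/Em 531nm) was read after 60min.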

[6] = biological target: DNA polymerase III PolC-type (Bacillus subtilis (strain 168)) (UniProt P13267); test: qHTS Validation Assay for the Inhibitors of DNA Replication in Gram-Positive Bacteria (AID 485295); also: potency is read from the fitted curve at half-maximal effect
Outline: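 Double-stranded DNA product detected by PicoGreen fluorescence after EDTA quench. Compound incubated with B. subtilis holoenzyme (PolC, beta subunit, SSB, primase) before substrate addition; primed replication of M13Gori with dNTPs and NTPs at room temperature; DMSO defines 0% inhibition.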

[7] = qHTS Validation Assay to Find Inhibitors of Chronic Active B-Cell Receptor Signaling (AID 485345; active = well fitted curve in the direction sought with a large enough effect in the main read-out, with a control signal flat, not every such curve was filed as active)
Outline: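 TMD8 ABC-DLBCL cells with dox-inducible green luciferase–IκBα fusion and red native luciferase; compounds 46 uM–3 nM, 4 h at 37C with doxycycline in 0.5% FBS IMDM. Green/red ratio normalized to basal and 10 uM MG-132.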

[8] = biological target: Tumor susceptibility gene 101 protein (Homo sapiens) (UniProt Q99816); test: qHTS Validation Assay for Iinhibitors of HIV-1 Budding by Blocking the Interaction of PTAP/TSG101 (AID 485342; calls by dose curve)
Outline: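 Fluorescence polarization of 50 nM FITC-PTAP peptide bound to 10 uM Tsg101 binding domain was read after 20 min room-temperature incubation with compounds, in 10 mM HEPES pH 7.5, 0.15 M NaCl, 0.01% Tween 20.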

[9] = Validation screen for small molecules that induce DNA re-replication in MCF 10A normal breast cells (AID 463097); also: nearly all actives have a fitted effect of over 60% in size; also: potency is read from the fitted curve at half-maximal effect
Outline: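 Read-out is Hoechst total nuclear intensity by fluorescence scanning imager, flagging increased high-DNA-content nuclei. Compounds were incubated with MCF 10A cells for 48 hr (37 C, 5% CO2) before 40 min staining.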

Measured: Potency

Sequence of Tumor susceptibility gene 101 protein (Homo sapiens) (Q99816 whole entry, looked up, the tested form may be a part): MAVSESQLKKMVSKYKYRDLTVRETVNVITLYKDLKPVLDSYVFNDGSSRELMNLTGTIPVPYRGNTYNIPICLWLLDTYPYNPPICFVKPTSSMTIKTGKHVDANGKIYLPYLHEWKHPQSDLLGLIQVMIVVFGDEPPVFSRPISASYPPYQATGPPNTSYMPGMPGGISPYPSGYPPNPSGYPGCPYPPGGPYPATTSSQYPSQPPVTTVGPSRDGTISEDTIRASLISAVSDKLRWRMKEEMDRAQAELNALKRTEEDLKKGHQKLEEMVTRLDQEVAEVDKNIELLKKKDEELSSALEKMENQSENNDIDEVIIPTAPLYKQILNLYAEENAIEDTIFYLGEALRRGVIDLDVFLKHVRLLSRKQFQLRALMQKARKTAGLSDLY
Sequence of DNA polymerase III PolC-type (Bacillus subtilis (strain 168)) (P13267 whole entry, looked up): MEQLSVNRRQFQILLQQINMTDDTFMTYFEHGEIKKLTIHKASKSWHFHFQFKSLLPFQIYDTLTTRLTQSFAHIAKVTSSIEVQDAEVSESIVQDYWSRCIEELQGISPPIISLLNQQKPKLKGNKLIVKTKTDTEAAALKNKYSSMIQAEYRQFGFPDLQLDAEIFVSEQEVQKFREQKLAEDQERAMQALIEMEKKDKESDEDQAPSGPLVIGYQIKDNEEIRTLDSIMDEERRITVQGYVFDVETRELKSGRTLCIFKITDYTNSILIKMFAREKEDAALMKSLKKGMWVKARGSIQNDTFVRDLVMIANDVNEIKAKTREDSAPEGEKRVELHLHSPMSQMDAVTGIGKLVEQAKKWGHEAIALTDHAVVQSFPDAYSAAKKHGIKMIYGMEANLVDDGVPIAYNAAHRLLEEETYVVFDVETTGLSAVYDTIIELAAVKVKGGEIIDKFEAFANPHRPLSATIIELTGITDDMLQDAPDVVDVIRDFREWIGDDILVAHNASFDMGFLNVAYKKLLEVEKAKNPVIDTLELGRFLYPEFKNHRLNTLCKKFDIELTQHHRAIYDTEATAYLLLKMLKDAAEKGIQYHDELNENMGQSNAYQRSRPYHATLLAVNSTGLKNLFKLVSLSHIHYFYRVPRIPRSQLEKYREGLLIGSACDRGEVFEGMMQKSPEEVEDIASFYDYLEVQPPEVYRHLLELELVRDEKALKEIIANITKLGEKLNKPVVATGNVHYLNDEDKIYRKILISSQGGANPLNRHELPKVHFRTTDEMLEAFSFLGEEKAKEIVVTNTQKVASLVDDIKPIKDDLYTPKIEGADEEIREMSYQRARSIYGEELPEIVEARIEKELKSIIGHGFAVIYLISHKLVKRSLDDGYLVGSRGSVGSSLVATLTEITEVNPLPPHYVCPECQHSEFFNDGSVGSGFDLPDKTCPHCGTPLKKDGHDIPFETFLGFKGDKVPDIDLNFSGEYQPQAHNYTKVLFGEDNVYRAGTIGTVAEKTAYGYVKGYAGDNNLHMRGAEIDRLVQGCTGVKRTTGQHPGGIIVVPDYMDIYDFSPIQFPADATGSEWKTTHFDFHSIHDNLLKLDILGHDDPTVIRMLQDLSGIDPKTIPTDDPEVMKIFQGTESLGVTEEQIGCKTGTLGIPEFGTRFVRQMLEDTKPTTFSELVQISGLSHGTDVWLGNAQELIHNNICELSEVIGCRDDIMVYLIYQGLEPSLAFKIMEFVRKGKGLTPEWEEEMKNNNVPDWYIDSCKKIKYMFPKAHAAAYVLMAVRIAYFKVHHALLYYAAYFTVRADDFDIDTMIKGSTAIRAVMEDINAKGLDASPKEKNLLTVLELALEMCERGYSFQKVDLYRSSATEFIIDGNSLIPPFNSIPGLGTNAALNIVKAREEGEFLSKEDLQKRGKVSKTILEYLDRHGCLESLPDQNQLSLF
Sequence of Ubiquitin carboxyl-terminal hydrolase 2 (Homo sapiens) (O75604 whole entry, looked up): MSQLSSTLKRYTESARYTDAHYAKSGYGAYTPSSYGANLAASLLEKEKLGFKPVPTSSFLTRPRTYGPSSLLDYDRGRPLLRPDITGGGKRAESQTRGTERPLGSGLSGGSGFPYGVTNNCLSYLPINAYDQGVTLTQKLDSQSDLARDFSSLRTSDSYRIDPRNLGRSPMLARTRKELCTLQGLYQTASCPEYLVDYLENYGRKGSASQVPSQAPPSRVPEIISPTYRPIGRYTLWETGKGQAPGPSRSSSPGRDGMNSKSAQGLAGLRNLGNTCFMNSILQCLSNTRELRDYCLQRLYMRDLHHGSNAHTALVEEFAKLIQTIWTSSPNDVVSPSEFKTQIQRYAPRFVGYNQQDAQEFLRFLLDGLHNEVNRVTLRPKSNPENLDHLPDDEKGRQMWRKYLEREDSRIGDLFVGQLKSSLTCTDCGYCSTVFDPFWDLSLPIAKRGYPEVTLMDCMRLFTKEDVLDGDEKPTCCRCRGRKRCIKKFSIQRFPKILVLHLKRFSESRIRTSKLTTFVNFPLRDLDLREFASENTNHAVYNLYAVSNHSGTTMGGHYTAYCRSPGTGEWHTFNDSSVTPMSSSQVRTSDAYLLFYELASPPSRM

CCCn1c(=O)c(C)cn2nc(N)nc12
not listed: [8] | [9]
inactive: all other assays above

NC1(C(=O)O)CCc2cc(C(=O)O)ccc21 (stereo not drawn)
not listed: [9]
inactive: all other assays above

CCCCCCCCCCC/C=C\C(C)(C)/C=C\CCCC(=O)O
not listed: [5] | [9]
inactive: all other assays above

CCCCCCCCCCCCCCCCCCOC[C@H](COP(=O)([O-])OCC[N+](C)(C)C)OC
not listed: [6] | [7] | [9]
inactive: all other assays above

COc1cc(/C=C(\C#N)C(=O)c2ccc(O)c(O)c2)cc(I)c1O
inactive: [1] | [2] | [3] | [4] | [8]
active: [5] 14.7 µM

CCCCCCCCCCC(C)(C)C(=O)Nc1c(OC)cc(OC)cc1OC
not listed: [6] | [9]
inactive: all other assays above

N=C(N)c1ccccc1
not listed: [8] | [9]
inactive: all other assays above

COc1ccccc1N1CCN(CCN(C(=O)c2ccc(F)cc2)c2ccccn2)CC1
not listed: [9]
inactive: all other assays above

Nc1ccc(-c2nc3ccc(-c4nc5ccc(N)cc5[nH]4)cc3[nH]2)cc1
active: [6] 21.2 µM
inactive: [1] | [2] | [3] | [4] | [8]

[Li+]
not listed: [9]
inactive: all other assays above

CCCCCCCCCCCCCCSCC(=O)O
not listed: [6] | [8] | [9]
inactive: all other assays above

Cc1nc2n(c(=O)c1CCN1CCC(c3noc4cc(F)ccc34)CC1)CCCC2O (stereo not drawn)
not listed: [9]
inactive: all other assays above

CCn1c(=O)[nH]c2cc(Cl)c(Cl)cc21
not listed: [5] | [7] | [9]
inactive: all other assays above

NC(C(=O)N[C@@H]1C(=O)N2C(C(=O)O)=C(Cl)CS[C@H]12)c1ccccc1 (stereo partly drawn)
not listed: [8] | [9]
inactive: all other assays above

CCCC[C@@]1(C2CCCC2)Cc2cc(OCC(=O)O)c(Cl)c(Cl)c2C1=O
not listed: [8] | [9]
inactive: all other assays above

N=C(N)SCCN
not listed: [5] | [7] | [9]
inactive: all other assays above

Oc1ccc(/C=C/c2ccc(/C=C/c3ccc(O)cc3)c(Br)c2)cc1
not listed: [4] | [7] | [9]
inactive: all other assays above

O=c1cc(O)cc(/C=C/c2ccc(O)c(O)c2)o1
inactive: [1] | [2] | [4] | [9] | [8]

O=c1[nH]c(=O)c2nc3ccccc3nc2[nH]1
not listed: [3] | [8]
inactive: all other assays above

N=C(N)c1ccc(OCCCCCOc2ccc(C(=N)N)cc2)cc1 (tested in a mixture with another compound)
inactive: [1] | [2] | [6] | [7]
active: [3] 11.7 µM | [4] 10.4 µM

O=C1Nc2ccc(I)cc2/C1=C/c1cc(Br)c(O)c(Br)c1
inactive: [1] | [2] | [3] | [8]

O=c1cc(-c2ccccc2)[nH]c2nc(Cl)ccc12
active: [9] 6.31 µM
inactive: [1] | [2] | [3] | [6] | [7]

C#CC(N)CCC(=O)O (stereo not drawn)
not listed: [3] | [8]
inactive: all other assays above

CC1=C(/C=C/C(C)=C/C=C/C(C)=C\C(=O)O)C(C)(C)CCC1
not listed: [4] | [7]
inactive: all other assays above

COc1cc2c(CCNC(C)=O)c[nH]c2cc1O
not listed: [3] | [5]
inactive: all other assays above

CNCCNS(=O)(=O)c1cccc2cnccc12
not listed: [3] | [7]
inactive: all other assays above

CCCOC(=O)c1c(-c2ccccc2)nc(CC)c(C(=O)SCC)c1CCC
not listed: [5] | [9]
inactive: all other assays above

NC(N)=NC(N)=Nc1cccc(Cl)c1
not listed: [3]
inactive: all other assays above

CCN(CC)CCCCCCCCOC(=O)c1cc(OC)c(OC)c(OC)c1
not listed: [4] | [7] | [9]
inactive: all other assays above

Nc1ccc2c3c(cccc13)C(=O)NC2=O
inactive: [1] | [2] | [3] | [9] | [6]

From PubChem BioAssay (NCATS)
